Bioassay records (PubChem)
PI5P4Ka inh: qHTS for Inhibitors of phosphatidylinositol 5-phosphate 4-kinase (PI5P4K); max response, %; hit rate 1.2% among 330,000; Phosphatidylinositol 5-phosphate 4-kinase type-2 alpha (Homo sapiens), P48426; PI5P4Kalpha enzyme, ADP-Glo luminescence, 60 min; hits give low values; active means max response of -50% or lower; inconclusive means between -30% and -50%; inactive means -30% or higher; further: value at the top dose of about 77 µM; on the % scale 0 is the no-effect control and ±100 the full control effect
Target sequence (P48426 whole entry, looked up): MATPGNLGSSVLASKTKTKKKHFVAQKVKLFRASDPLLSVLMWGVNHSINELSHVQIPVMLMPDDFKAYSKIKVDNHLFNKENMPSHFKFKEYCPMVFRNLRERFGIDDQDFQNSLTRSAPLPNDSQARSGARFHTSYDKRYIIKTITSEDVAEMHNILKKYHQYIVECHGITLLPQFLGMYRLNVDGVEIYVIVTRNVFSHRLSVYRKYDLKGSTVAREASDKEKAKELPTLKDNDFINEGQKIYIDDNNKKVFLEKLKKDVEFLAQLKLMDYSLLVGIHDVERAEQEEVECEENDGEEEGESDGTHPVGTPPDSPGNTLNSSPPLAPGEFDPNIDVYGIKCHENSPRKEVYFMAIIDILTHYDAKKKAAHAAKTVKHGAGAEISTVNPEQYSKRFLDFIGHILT
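Luminescence from ADP-Glo served as readout of PI5P4Kalpha activity in a qHTS format. Reaction: enzyme, substrate, compound, ATP at 5 microM final, 60 min at RT.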
PLK1 PBD inh: qHTS for Inhibitors of PLK1-PDB (polo-like kinase 1 - polo-box domain): Primary Screen; Serine/threonine-protein kinase PLK1 (Homo sapiens), P53350; Plk1 PBD binding of FITC phosphopeptide, fluorescence polarization; Potency, µM, without a hit: max response, negative = inhibition, actives largely listed as inhibitors; hit rate 2.8% among 360,000; AID 720504, 2013; further: potency means the concentration at half of the fitted maximal effect; series mostly up to about 57 µM; on the % scale 0 is the no-effect control and ±100 the full control effect; nearly all actives have a fitted effect of over 65% in size
BAZ2B inh: qHTS Assay for Inhibitors of BAZ2B; Bromodomain adjacent to zinc finger domain protein 2B (Homo sapiens), Q9UIF8; Potency, µM (doses to about 114 µM), without a hit: at the highest dose activity change, negative = inhibition, hits mostly inhibitors; hit rate 4.4% among 360,000; AID 504333, 2011; AlphaScreen BAZ2B-H3K14Ac peptide displacement; further: potency means the concentration at half of the fitted maximal effect; on the % scale 0 is the no-effect control and ±100 the full control effect; nearly all actives have a fitted effect of over 60% in size
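Inhibition is scored as reduced AlphaScreen emission. The BAZ2B/b-H3(5-23)K14Ac complex (50 nM each) in PBS pH 7.4, 0.01% Tween-20 meets compound (up to 110 uM) for 30 min at RT before bead addition.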
JMJD2A Tudor inh: qHTS Assay for Inhibitors of JMJD2A-Tudor Domain | hit rate 4.4% among 390,000 | AID 504339, 2011 | AlphaScreen JMJD2A-Tudor / H3K4me3 peptide binding | Potency, µM (titrated, usually from 114 µM), for inactives: at the highest dose activity change, negative = inhibition, most hits filed as inhibitors; further: potency means the concentration at half of the fitted maximal effect; on the % scale 0 is the no-effect control and ±100 the full control effect; nearly all actives have a fitted effect of over 50% in size
HP1b chromo inh: HTS for Inhibitors of HP1-beta Chromodomain Interactions with Methylated Histone Tails; Chromobox protein homolog 1 (Homo sapiens), P83916; AlphaScreen HP1-beta / biotin-H3K9me3 peptide binding; Potency, µM (titrated, usually from 114 µM), inactives show at the top dose activity change, negative = inhibition, usual class: inhibitors; hit rate 0.56% among 390,000; AID 540317, 2011; further: potency means the concentration at half of the fitted maximal effect; nearly all actives have a fitted effect of over 70% in size
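AlphaScreen: HP1-beta (50 nM) preformed 30 min with biotin-H3(1-18)K9me3 peptide (50 nM) in PBS pH 7.4, 0.01% Tween-20. Compound added for 30 min at RT, then streptavidin donor/nickel chelate acceptor beads (10 ug/mL) for 30 min.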
G9a inh: qHTS Assay for Inhibitors of Histone Lysine Methyltransferase G9a | Histone-lysine N-methyltransferase EHMT2 (Homo sapiens), Q96KQ7 | G9a H3K9 monomethylation, AlphaScreen, 2 h | Potency, µM (titrated, usually from 102 µM), for the others: top-dose activity, negative = inhibition, most hits filed as inhibitors | hit rate 8.8% among 350,000; further: potency means the concentration at half of the fitted maximal effect; on the % scale 0 is the no-effect control and ±100 the full control effect; nearly all actives have a fitted effect of over 75% in size
Target sequence (Q96KQ7 913-1193 limits assumed): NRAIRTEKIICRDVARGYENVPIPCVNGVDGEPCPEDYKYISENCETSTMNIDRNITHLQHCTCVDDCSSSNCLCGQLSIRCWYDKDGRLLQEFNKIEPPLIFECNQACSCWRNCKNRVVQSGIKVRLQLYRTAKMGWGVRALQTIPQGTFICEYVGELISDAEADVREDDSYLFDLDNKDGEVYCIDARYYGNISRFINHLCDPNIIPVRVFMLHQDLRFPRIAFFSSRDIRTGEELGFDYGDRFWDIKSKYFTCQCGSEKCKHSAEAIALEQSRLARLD
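Signal arises when biotinylated H3K9 peptide, once monomethylated, bridges streptavidin donor and antibody-captured acceptor beads. Enzyme at 20 nM was preincubated 15 min with test compounds; peptide 500 nM and SAM 20 uM then reacted for 2 h.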
* hit, by the source's call; ? = inconclusive; . = no result given; [ ] = another dose, or the depositor's remark. In the library only some 12% were active in any assay of this set; here they are far more common. Unless noted, the call rests on the fitted dose curve; in most records, active means well fitted curve in the direction sought with a large enough effect; inconclusive means small, poorly fitted or top-dose-only effect, or another doubt; inactive means no such curve, though single readings can be large; an effect the other way counts as inactive or inconclusive.

SMILES	PI5P4Ka inh	PLK1 PBD inh	BAZ2B inh	JMJD2A Tudor inh	HP1b chromo inh	G9a inh
NC1=NC2(CCCC2)N=C(Nc2ccccc2)N1	-2	-10%	1%	35µM*	-6%	8%
O=C(N/N=C/c1cccc([N+](=O)[O-])c1)c1ccc2c(c1)OCCO2	1	-7%	0%	-5%	12%	-24%[59 µM]
CCOc1ccc(C(=O)NCCN2CCOCC2)cc1	5	-8%	-14%	2%	28%	6%
C=CCn1c(=O)/c(=C/c2ccc(C)o2)s/c1=C(/C#N)C(=O)c1ccccc1	-2	?	11µM*	-18%	?	?
COc1ccc(NC2=C(C(C)=O)C(c3ccc(N(C)C)cc3)C(C(C)=O)C(C)(O)C2)cc1 (stereo not drawn)	3	8%	-3%	-23%	2%	20µM*
NC(=O)C1CCN(C2=C(NS(=O)(=O)c3ccccc3)C(=O)c3ccccc3C2=O)CC1	0	-18%	40µM*	?	?	.
COc1ccccc1NC(=O)N1CCC(c2nc3ccccc3o2)CC1	0	0%	-25%	-13%	50%	-7%[59 µM]
CC(C)(C)c1ccc(OCCCNCc2ccccc2)cc1	10	3%	?	3.5µM*	?	10µM*
COc1ccc(CCN(C)C(=O)c2cncc(Br)c2)cc1OC	-8	-8%	5%	-7%	31%	11%
CCNC(=S)Nc1ccc(Cc2nc3ccccc3[nH]2)cc1	1	-4%	-2%	-6%	24%	21%
CCCn1c(O)c(C=Nc2ccccc2)sc1=S	15	-10%	-12%	-22%[11.4 µM]	25%	-24%
Cn1cnc2c(ncn2[C@@H]2O[C@H](CO)[C@@H](O)[C@H]2O)c1=N	.	.	.	.	.	35%[59 µM]
CCOC(=O)C1CCN(c2nc(C)cc(C)c2C#N)CC1	0	-3%	-4%	27%	75%	11%[12.7 µM]
O=C(NCCCN1CCCCCC1)c1cc2c(=O)oc3ccccc3c2s1	-5	-22%	-11%	-24%	9%	79µM*
COc1ccc(N=C(C)C2=C(O)COC2=O)cc1	-1	-4%	-19%	-14%	35%	6.3µM*
Cc1cccc2sc(N(CCCN(C)C)C(=O)COc3ccc(Cl)cc3)nc12	28	-2%	.	-26%	10%	50µM*
COC(=O)c1ccccc1NC(=O)CSc1nc2ccccc2nc1Cc1ccccc1OC	.	.	0%	-2%	37%[57 µM]	4%[59 µM]
O=C(O)CC(NCc1ccco1)C(=O)OCCCl (stereo not drawn)	0	-7%	?	28µM*	-3%	7.9µM*
CCOc1ccc(CC(=O)Nc2ccc3nc(N4CCCCC4)cc(C)c3c2)cc1OCC	.	.	-10%	-22%	22%	-12%[59 µM]
O=C(NC(=S)Nc1ccc(N2CCOCC2)cc1)c1ccc2c(c1)OCCO2	-18	8.4µM*	?	20µM*	-25%	10µM*
COc1ccccc1-c1nnc2n1N=C(C)CS2	.	-22%	-3%	56µM*	34%	20µM*
COc1cc(/C=N/N2CCN(Cc3ccccc3)CC2)cc(OC)c1OC(C)=O	2	-18%	?	?	-8%	50µM*
CC(=O)N(c1cccc(C)c1)C1SC(=O)N(c2ccccc2)C1=O (stereo not drawn)	-7	24µM*	9%	10%	44%	4%
c1ccc2c(c1)Nc1nccnc1S2	?	15µM*	-1%	45µM*	-23%	?
COc1ccc(CN2CCCCCC2)cc1OC	-10	-3%	.	?	-23%	.
SMILES	PI5P4Ka inh	PLK1 PBD inh	BAZ2B inh	JMJD2A Tudor inh	HP1b chromo inh	G9a inh
CSc1nc(-c2ccccc2)c(C#N)c(=O)[nH]1	-20	27µM*	-13%	4%[11.4 µM]	-18%	-33%
COc1cc(Br)c(CN2C(=O)NC3(CCCCCC3)C2=O)cc1OC	5	-12%	-7%	-1%	11%	45µM*
CSc1ncc(C(=O)O)n1-c1ccc(F)cc1	-3	-6%	-3%	-22%	20%	-47%
Clc1cccc(OCCOCCN2CCNCC2)c1Cl	2	-18%	.	-15%	17%	.
C=CCn1c(=O)n(C2OC(CO)C(O)C2O)c2nc(N)[nH]c(=O)c21 (stereo not drawn)	.	.	.	.	.	-25%[12.7 µM]
S=c1[nH]nc(-c2ccc3ccccc3n2)n1-c1ccc(Cl)cc1	-4	-19%	4%	?	13%	?
c1csc(CNc2nc(Oc3ccncc3)c3sccc3n2)c1	-2	-26%	.	.	.	.
COc1ccc(CNC(=O)Cc2csc3nc(-c4ccc(C)cc4)cn23)cc1	.	.	-9%	-17%	18%[57 µM]	-7%[59 µM]
C/C(=N\Nc1ccc(Cl)c(C(=O)O)c1)c1cc2ccccc2o1	-5	-14%	?	-28%	12%	28µM*
O=C(NCCCCc1ccccc1)c1ccc(F)cc1	-4	5%	.	-1%	58%	.
COc1cccc(NC(=S)NCc2ccc(F)cc2)c1	5	-13%	14%	-14%	26%	.
Cc1cc(C)cc(NC(=O)c2ccc(S(=O)(=O)C(F)F)cc2)c1	5	-5%	7%	-9%	28%	50µM*
O=S(=O)(c1ccc(Cl)s1)N1CCN(C/C=C/c2ccccc2)CC1	12	-6%	?	1µM*	?	14µM*
Cc1noc(NS(=O)(=O)c2ccc(NC(=O)CC34CC5CC(CC(Br)(C5)C3)C4)cc2)c1C	1	?	-38%	-18%[57.1 µM]	39%	71µM*
Cc1oc(C(=O)O)cc1COc1cccc2ccccc12	1	-12%	-31%	-24%	-3%	?
Cc1nonc1CN(C)C(=O)CC1C(=O)NCCN1Cc1cccc(C(F)(F)F)c1 (stereo not drawn)	8	-14%	-8%	-16%	44%	50µM*
COc1ccc(C2=NN(C(=O)CCCC(=O)O)C(c3cn(-c4ccccc4)nc3-c3ccccc3)C2)cc1 (stereo not drawn)	13	-29%	56µM*	56µM*	32%	?
